From the antibiotic and cytotoxicity screens of Wong et al. (2023)
In all, about 39,000 compounds went through this assay and about 3,300 (8.5%) were called active. This is one part of a sample in which actives are shown more often than they occur.

Test system: HepG2
Test: cytotoxicity call (relative viability < 0.9)
Conditions: 10 µM

SMILES | cytotoxicity call
C=CC[C@@H](CC(=O)N(CCO)Cc1ccccc1)C(=O)N[C@H](COC(=O)[C@@H](CC=C)Cc1ccc(F)cc1)C(C)(C)C | inactive
COc1cc(C(=O)NCCCN2CCCN(CCCNC(=O)c3cc(OC)c(OC)c(OC)c3)CC2)cc(OC)c1OC | inactive
COc1ccc(NC(=O)Nc2ccc3c(c2)CC(=O)N([C@H](C)CO)C[C@@H](C)[C@@H](CN(C)Cc2ccc(Oc4ccccc4)cc2)O3)cc1 | active
C[C@@H]1CCCCO[C@@H](CN(C)Cc2ccc(C(F)(F)F)cc2)[C@H](C)CN([C@@H](C)CO)C(=O)c2cc(NC(=O)C3CCCCC3)ccc2O1 | inactive
C[C@@H]1CN([C@H](C)CO)S(=O)(=O)c2ccc(-c3cccc(C#N)c3)cc2O[C@H]1CN(C)C(=O)c1ccncc1 | inactive
CN(C)c1nc(NCCO)c2cnn(C)c2n1 | inactive
COc1ccc(CN(C)C[C@H]2OCCCC[C@@H](C)Oc3ccc(NS(=O)(=O)c4c(C)noc4C)cc3C(=O)N([C@H](C)CO)C[C@H]2C)cc1 | inactive
CO[C@H]1CN(C)C(=O)c2ccc(NS(=O)(=O)c3cn(C)cn3)cc2OC[C@@H](C)N(Cc2cccc(F)c2)C[C@H]1C | inactive
C[C@H]1CN([C@@H](C)CO)C(=O)Cc2cc(NC(=O)Nc3cccc4ccccc34)ccc2O[C@@H]1CN(C)C(=O)NC1CCCCC1 | inactive
O=C(C[C@@H]1CC[C@@H](NC(=O)C2CC2)[C@@H](CO)O1)NCCCN1CCOCC1 | inactive
COc1ccccc1CNC(=O)C[C@@H]1C[C@H]2c3cc(NS(=O)(=O)c4ccc(F)cc4)ccc3O[C@H]2[C@@H](CO)O1 | inactive
COc1ccc(CN(C)C[C@@H]2OCCCC[C@@H](C)Oc3ccc(NS(=O)(=O)c4cccs4)cc3C(=O)N([C@H](C)CO)C[C@H]2C)cc1 | inactive
Cc1noc(C)c1S(=O)(=O)Nc1ccc2c(c1)C(=O)N([C@@H](C)CO)C[C@H](C)[C@@H](CN(C)C(=O)Nc1ccccc1)O2 | inactive
C[C@H]1CN([C@@H](C)CO)C(=O)Cc2cc(NS(C)(=O)=O)ccc2O[C@H]1CN(C)C(=O)Nc1ccccc1 | inactive
COc1cc([C@H]2OC[C@@H]3[C@H]2CO[C@H]3c2cc(OC)c(O[C@@H]3O[C@H](CO)[C@@H](O)[C@H](O)[C@H]3O)c(OC)c2)cc(OC)c1OC | inactive
COc1ccc(-c2cnc3c(c2)C(=O)N([C@@H](C)CO)C[C@@H](C)[C@H](CN(C)C(=O)Cc2ccccn2)O3)cc1 | inactive
O=c1c(O)c(-c2ccccc2)oc2cccc(O)c12 | inactive
C[C@@H]1CN([C@@H](C)CO)C(=O)c2cc(C#CC3(O)CCCC3)cnc2O[C@H]1CN(C)C(=O)Nc1ccc2c(c1)OCO2 | inactive
C[C@H](CO)N1C[C@H](C)[C@H](CN(C)CC2CCCCC2)Oc2ccc(NC(=O)CCCCCC(=O)Nc3ccccc3N)cc2C1=O | active
C[C@@H]1CCCCO[C@H](CN(C)S(C)(=O)=O)[C@@H](C)CN([C@H](C)CO)C(=O)c2cc(NS(=O)(=O)c3ccccc3)ccc2O1 | inactive
CN(C)CCOC(c1ccc(Cl)cc1)c1ccccn1.O=C(O)C=CC(=O)O (centres undefined) | inactive
C[C@H](CO)N1C[C@H](C)[C@@H](CN(C)Cc2ccc(-c3ccccc3)cc2)Oc2c(NC(=O)Nc3ccc(F)cc3)cccc2C1=O | inactive
C[C@@H]1CN([C@@H](C)CO)C(=O)c2cc(NS(=O)(=O)c3ccccc3)ccc2O[C@H]1CN(C)Cc1ccc(Oc2ccccc2)cc1 | inactive

SMILES | cytotoxicity call
COc1ccc(S(=O)(=O)N(C)C[C@H]2OCCCC[C@H](C)Oc3ccc(NC(=O)c4ccccc4)cc3C(=O)N([C@H](C)CO)C[C@@H]2C)cc1 | inactive
COc1ccc(NC(=O)Nc2ccc3c(c2)C(=O)N([C@@H](C)CO)C[C@H](C)[C@H](CN(C)C(=O)Nc2cccc4ccccc24)O3)cc1 | active
C[C@@H]1CCCCO[C@H](CN(C)S(=O)(=O)c2cccs2)[C@H](C)CN([C@H](C)CO)C(=O)c2cc(NC(=O)C3CCCCC3)ccc2O1 | inactive
Cl.O=C1CC2(CCCC2)CC(=O)N1CCCCN1CCN(c2ncccn2)CC1 | active
Cn1c(Nc2ccc(C(F)(F)F)cc2)nc2cc(Oc3ccnc(-c4ncc(C(F)(F)F)[nH]4)c3)ccc21 | active
COc1ccc(S(=O)(=O)Nc2ccc3c(c2)C(=O)N([C@H](C)CO)C[C@H](C)[C@H](CN(C)C(=O)Nc2ccc(F)cc2)OCCCC[C@@H](C)O3)cc1 | inactive
C[C@@H]1CCCCO[C@@H](CN(C)S(=O)(=O)c2ccc(F)cc2)[C@H](C)CN([C@@H](C)CO)C(=O)c2cc(NC(=O)Nc3ccc(F)cc3)ccc2O1 | inactive
CCCC[C@@H](O)c1ccccc1 | inactive
C[C@H](N[P@@](=O)(OC[C@H]1O[C@@H](n2ccc(N)nc2=O)C(F)(F)[C@@H]1O)Oc1ccccc1)C(=O)OCc1ccccc1 | inactive
C[C@H](CO)N1C[C@H](C)[C@H](CN(C)S(=O)(=O)c2ccccc2)OCCCC[C@H](C)Oc2ccc(NC(=O)NC3CCCCC3)cc2C1=O | active
COc1ccc(S(=O)(=O)Nc2ccc3c(c2)C(=O)N([C@H](C)CO)C[C@H](C)[C@@H](CN(C)S(=O)(=O)c2cccs2)O3)cc1 | inactive
C[C@@H]1CCCCO[C@H](CN(C)CC2CCCCC2)[C@@H](C)CN([C@H](C)CO)C(=O)c2cc(NS(=O)(=O)c3cccs3)ccc2O1 | inactive
COc1ccc(S(=O)(=O)N(C)C[C@@H]2Oc3cc(C#CC4CC4)ccc3S(=O)(=O)N([C@H](C)CO)C[C@@H]2C)cc1 | inactive
Cc1noc(C)c1NC(=O)N(C)C[C@@H]1Oc2ccc(NS(=O)(=O)c3cn(C)cn3)cc2CC(=O)N([C@@H](C)CO)C[C@@H]1C | inactive
C[C@@H]1CCCCO[C@@H](CN(C)C(=O)Nc2ccc(C(F)(F)F)cc2)[C@@H](C)CN([C@H](C)CO)C(=O)c2cc(NS(=O)(=O)c3ccc(F)cc3)ccc2O1 | active
Cc1noc(C)c1S(=O)(=O)N(C)C[C@H]1OCCCC[C@@H](C)Oc2ccc(NC(=O)Nc3ccccc3)cc2C(=O)N([C@@H](C)CO)C[C@@H]1C | active
COc1c2ccoc2nc2c(OC)c(OCC(O)C(C)(C)O)ccc12 (centres undefined) | active
C[C@@H]1CN([C@@H](C)CO)C(=O)c2cc(NC(=O)CCCN(C)C)ccc2O[C@@H]1CN(C)Cc1ccncc1 | inactive
COCC(=O)N1CC[C@]2(CC1)CN(Cc1ccc3c(c1)OCO3)[C@@H](CO)c1c2c2ccc(cc2n1C)OC | inactive
COc1ccc(COC[C@@]23Oc4ccccc4[C@@H](NC(=S)N2C)[C@@H]3CO[Si](C)(C)C(C)(C)C)cc1 | active
C[C@H](CO)N1C[C@H](C)[C@@H](CN(C)C(=O)c2cnccn2)Oc2cc(C#CCC3CCCC3)ccc2S1(=O)=O | active
Cc1ccc(S(=O)(=O)N2C[C@H](O)COC[C@@H]3O[C@H](CC(=O)N[C@@H]4CCN(Cc5ccccc5)C4)CC[C@H]32)cc1 | inactive
O=c1c(O)c(-c2ccc(O)c(O)c2)oc2c(O[C@@H]3O[C@H](CO)[C@H](O)[C@@H](O)[C@H]3O)c(O)cc(O)c12 | active

SMILES | cytotoxicity call
COc1ccc(S(=O)(=O)N(C)C[C@H]2OCCCC[C@H](C)Oc3ccc(NC(=O)NC4CCCCC4)cc3C(=O)N([C@H](C)CO)C[C@@H]2C)cc1 | inactive
Nc1nc(=O)n([C@@H]2O[C@H](CO)[C@@H](O)[C@@H]2F)cc1I | inactive
C[C@@H]1CCCCO[C@H](CN(C)C(=O)Nc2ccc(C(F)(F)F)cc2)[C@@H](C)CN([C@H](C)CO)C(=O)c2cc(NS(=O)(=O)c3ccc(F)cc3)ccc2O1 | inactive
C[C@@H]1CCCCO[C@@H](CN(C)C(=O)Cc2ccccc2)[C@@H](C)CN([C@H](C)CO)C(=O)c2cc(NC(=O)NC3CCCCC3)ccc2O1 | inactive
C[C@@H]1CN([C@H](C)CO)C(=O)c2cccc(NC(=O)NC3CCCCC3)c2O[C@H]1CN(C)S(=O)(=O)c1cn(C)cn1 | inactive
C[C@H](CO)N1C[C@H](C)[C@H](CN(C)S(=O)(=O)c2cn(C)cn2)Oc2c(NS(=O)(=O)c3cn(C)cn3)cccc2C1=O | inactive
O=C(C[C@H]1CC[C@H]2[C@@H](COC[C@@H](O)CN2S(=O)(=O)c2ccccc2Cl)O1)NCCc1ccncc1 | inactive
O=c1c(O)c(-c2cc(O)c(O)c(O)c2)oc2cc(O)cc(O)c12 | inactive
O[C@@H]1Cc2ccccc2[C@H]1O | inactive
C[C@@H]1CN([C@H](C)CO)C(=O)Cc2cc(NC(=O)Nc3ccc(C(F)(F)F)cc3)ccc2O[C@@H]1CN(C)S(C)(=O)=O | inactive
COc1ccc2c3c([nH]c2c1)[C@@H](CO)N(Cc1ccccc1)C[C@]13CCN(CC1)C(=O)Nc1cccc(c1)F | inactive
C[C@H]1CN([C@@H](C)CO)S(=O)(=O)c2ccc(C#Cc3ccccc3F)cc2O[C@H]1CN(C)C(=O)c1ccc2c(c1)OCO2 | inactive
C[C@@H]1CCCCO[C@H](CN(C)C(=O)Nc2ccc(C(F)(F)F)cc2)[C@@H](C)CN([C@H](C)CO)C(=O)c2cc(NS(C)(=O)=O)ccc2O1 | inactive
COc1ccc(S(=O)(=O)Nc2ccc3c(c2)C(=O)N([C@@H](C)CO)C[C@@H](C)[C@H](CN(C)S(=O)(=O)c2ccc(Cl)cc2)OCCCC[C@@H](C)O3)cc1 | inactive
C[C@@H]1CCCCO[C@@H](CN(C)C(=O)Nc2cccc3ccccc23)[C@H](C)CN([C@H](C)CO)C(=O)c2cc(NS(=O)(=O)c3cccs3)ccc2O1 | inactive
C[C@H]1CN([C@@H](C)CO)C(=O)c2cc(NC(=O)Nc3ccc(C(F)(F)F)cc3)ccc2O[C@H]1CN(C)Cc1ccc(Oc2ccccc2)cc1 | active
C[C@@H]1CN([C@H](C)CO)C(=O)c2cc(NC(=O)Nc3ccc(C(F)(F)F)cc3)ccc2O[C@@H]1CN(C)S(=O)(=O)c1ccc(Cl)cc1 | active
C[C@H](CO)N1C[C@H](C)[C@@H](CN(C)S(C)(=O)=O)Oc2ccc(NC(=O)CCC(F)(F)F)cc2CC1=O | inactive
C[C@@H]1CN([C@@H](C)CO)C(=O)c2cccc(NC(=O)Nc3ccc4c(c3)OCO4)c2O[C@H]1CN(C)Cc1ccc(Cl)c(Cl)c1 | inactive
O=C(NCCCN1CCOCC1)c1cccnc1 | inactive
COc1ccc([Si](C)(C)[C@H]2[C@H](CC(=O)N3Cc4ccccc4C[C@H]3CO)O[C@@]3(C(=O)N(Cc4cccc(N5CCOC5=O)c4)c4ccccc43)[C@@H]2C)cc1 | inactive
C[C@H]1CN([C@@H](C)CO)C(=O)Cc2cc(NS(=O)(=O)c3cccs3)ccc2O[C@H]1CN(C)Cc1ccc(-c2ccccc2)cc1 | inactive
NC(=O)NCC#Cc1ccc2c(c1)[C@]1(C(=O)N2)[C@H](C(=O)N2CCCCCCC2)[C@H]2C(=O)O[C@H](c3ccccc3)[C@H](c3ccccc3)N2[C@@H]1c1ccccc1OCCO | inactive
